Assay results taken from PubChem BioAssay.
Results filed as inconclusive are left out. Active and inactive are the calls of the source.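 Rule for the calls, unless noted: active = inhibition above 54%, about 3 SD of non-fluorescent compounds; inactive = the rest.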

Key:
[1] = yeast TOR pathway RPL19A-GFP modulators, primary screen, cell-based, S. cerevisiae, multiplex flow cytometry (AID 1862; in the data active = percent of DMSO control GFP below about 86%;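 note: lower values mimic rapamycin by blocking the RPL19A rise seen in DMSO cells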); details: S. cerevisiae RPL19A-GFP strain, flow cytometry fluorescence, 3 h; at 10 µM; stronger effect = lower value
[2] = modulators of MEP2-GFP levels in yeast, primary screen, S. cerevisiae, multiplex flow cytometry (AID 1867;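 active = GFP response, as percent of the DMSO control, above the screen-wide mean plus 3 SD, about 139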;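 note: median GFP channel fluorescence of barcode-gated MEP2-GFP cells measured by flow cytometry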); details: S. cerevisiae MEP2-GFP strain, 3 h, at 10 µM, stronger effect = higher value, 100% means same as DMSO wells
[3] = modulators of CIT2-GFP expression in yeast, primary screen, S. cerevisiae, GFP fusion, multiplex flow cytometry (AID 1870;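 active = percent response above a set limit, the screen-wide mean plus 3 SD, cut at about 130% in these data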;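 note: barcoded CIT2-GFP strain pooled with four other GFP strains with rapamycin as positive control; median GFP fluorescence per well over plate mean of DMSO wells so 100% = DMSO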); details: 3 h, at 10 µM, stronger effect = higher value
[4] = modulators of LAP4-GFP expression in yeast, primary screen, S. cerevisiae, multiplex flow cytometry (AID 1873;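 active = GFP signal, as percent of the solvent control, above the screen mean plus 3 SD, about 149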); details: 3 h, at 10 µM, stronger effect = higher value
[5] = modulators of AGP1-GFP expression in yeast TOR pathway, primary screen, cell-based, multiplex flow cytometry, S. cerevisiae (AID 1887;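 active = GFP signal above the screen-wide mean plus 3 SD, that is over about 124.5% of the solvent control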;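 note: AGP1-GFP fusion strain of S. cerevisiae within a five-strain barcoded multiplex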); details: 3 h, at 10 µM, stronger effect = higher value
[6] = inhibitors of CD8+ T cell-vesicle binding, pilot screen, LFA-1/ICAM-1 modulator project, MLPCN validation set, flow cytometry (AID 2523;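 active = response below a set limit, under 55% cells CD8-positive and vesicle-bound, and CD8 cells' 90th-percentile brightness under 279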;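 for vesicle binding response: mean PE anti-B7-1 fluorescence of CD8+ cells relative to row control; 100% = QL9-loaded vesicles with DMSO vehicle in the same plate row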); details: 2C mouse CD8+ T cells, at 7 µM, stronger effect = lower value; double positive events: measured here: CD8+/vesicle+ event percentage
[7] = biological target: Integrin beta-1 (Homo sapiens) + Integrin alpha-4 (Homo sapiens) (UniProt P13612+P05556); assay: inhibition of HUTS-21 binding to VLA-4, pilot screen, VLA-4 allosteric modulator project, U937 cells, HUTS-21 mAb, flow cytometry, validation set (AID 2674;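 active = inhibition above 50%, about 3 SD of the validation set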;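 note: antibody binding induced by the VLA-4 ligand LDV present at three times its Kd; 0% = LDV ligand with antibody and no compound and 100% = antibody without LDV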); details: HUTS-21 LIBS mAb binding, at 6.7 µM, stronger effect = higher value, binding induced by LDV ligand
Sequence of Integrin beta-1 (Homo sapiens) + Integrin alpha-4 (Homo sapiens) (P05556 whole entry, looked up): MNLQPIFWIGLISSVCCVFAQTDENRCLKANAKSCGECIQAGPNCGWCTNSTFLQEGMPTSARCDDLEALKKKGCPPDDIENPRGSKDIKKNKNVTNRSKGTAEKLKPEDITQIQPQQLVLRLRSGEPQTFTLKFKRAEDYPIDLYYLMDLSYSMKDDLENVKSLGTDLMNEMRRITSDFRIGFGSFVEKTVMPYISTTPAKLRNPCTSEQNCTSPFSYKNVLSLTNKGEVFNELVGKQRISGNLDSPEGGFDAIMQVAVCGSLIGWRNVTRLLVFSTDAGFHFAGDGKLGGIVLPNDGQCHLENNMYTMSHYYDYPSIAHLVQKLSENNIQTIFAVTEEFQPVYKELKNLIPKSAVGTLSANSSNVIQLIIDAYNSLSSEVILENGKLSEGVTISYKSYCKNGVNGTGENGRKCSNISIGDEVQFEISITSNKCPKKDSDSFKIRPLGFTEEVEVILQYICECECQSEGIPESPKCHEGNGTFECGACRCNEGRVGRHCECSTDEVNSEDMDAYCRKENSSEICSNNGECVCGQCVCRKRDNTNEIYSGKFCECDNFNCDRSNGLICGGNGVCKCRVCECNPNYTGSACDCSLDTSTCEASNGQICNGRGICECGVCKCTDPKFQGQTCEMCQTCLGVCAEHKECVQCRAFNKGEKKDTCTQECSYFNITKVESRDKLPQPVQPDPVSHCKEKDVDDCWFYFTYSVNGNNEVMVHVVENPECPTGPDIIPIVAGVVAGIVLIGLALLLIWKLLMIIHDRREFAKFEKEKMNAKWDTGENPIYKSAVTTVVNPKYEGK
Sequence of Integrin beta-1 (Homo sapiens) + Integrin alpha-4 (Homo sapiens) (P13612 whole entry, looked up): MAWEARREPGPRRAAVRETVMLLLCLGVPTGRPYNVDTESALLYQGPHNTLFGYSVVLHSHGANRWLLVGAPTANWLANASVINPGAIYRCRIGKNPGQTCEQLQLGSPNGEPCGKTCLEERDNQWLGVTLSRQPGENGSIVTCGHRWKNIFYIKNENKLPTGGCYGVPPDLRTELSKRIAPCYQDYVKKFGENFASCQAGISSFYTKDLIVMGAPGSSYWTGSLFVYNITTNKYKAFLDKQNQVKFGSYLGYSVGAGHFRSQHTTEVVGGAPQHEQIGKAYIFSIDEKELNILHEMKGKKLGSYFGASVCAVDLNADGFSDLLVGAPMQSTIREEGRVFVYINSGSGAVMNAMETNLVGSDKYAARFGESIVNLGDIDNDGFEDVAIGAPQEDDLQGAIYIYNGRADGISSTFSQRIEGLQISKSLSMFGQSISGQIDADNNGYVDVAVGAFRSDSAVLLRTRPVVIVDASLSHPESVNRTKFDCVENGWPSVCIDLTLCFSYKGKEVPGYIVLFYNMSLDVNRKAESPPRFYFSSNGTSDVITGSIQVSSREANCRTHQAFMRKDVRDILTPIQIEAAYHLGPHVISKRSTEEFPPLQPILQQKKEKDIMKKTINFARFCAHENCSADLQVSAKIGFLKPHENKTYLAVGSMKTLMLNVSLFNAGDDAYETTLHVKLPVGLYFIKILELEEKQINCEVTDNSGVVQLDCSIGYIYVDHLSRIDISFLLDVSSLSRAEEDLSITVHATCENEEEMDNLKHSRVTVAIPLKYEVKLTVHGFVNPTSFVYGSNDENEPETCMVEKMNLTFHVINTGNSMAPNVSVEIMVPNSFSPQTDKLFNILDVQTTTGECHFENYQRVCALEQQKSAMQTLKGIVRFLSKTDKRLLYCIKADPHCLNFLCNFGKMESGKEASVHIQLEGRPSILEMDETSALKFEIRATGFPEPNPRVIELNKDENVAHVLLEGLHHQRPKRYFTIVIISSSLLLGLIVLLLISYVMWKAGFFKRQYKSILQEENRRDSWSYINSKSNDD

[8] = superoxide lowering in aged yeast cells, pilot screen, validation compound set (AID 2706;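 active = superoxide response below 65% of plate, a cut near 3 SD across the whole screen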;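 note: yeast exposed to compound for one week at 30 degrees C before staining; 100% = mean of all compound wells on the same plate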); details: S. cerevisiae aging, superoxide DHE fluorescence; at 10 µM; stronger effect = lower value
[9] = biological target: Beta-adrenergic receptor kinase 1 (Homo sapiens) (UniProt P25098); assay: GRK2 binders displacing RNA aptamer, biochemical, validation, human GRK2, bead flow cytometry (AID 488806;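 active = aptamer binding inhibition above 30%, about 3 SD of noise from non-fluorescent compounds; inactive = inhibition at or below 30%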); details: bead-bound GRK2, FAM-aptamer displacement, at 10 µM, stronger effect = higher value
Sequence of Beta-adrenergic receptor kinase 1 (Homo sapiens) (P25098 whole entry, looked up): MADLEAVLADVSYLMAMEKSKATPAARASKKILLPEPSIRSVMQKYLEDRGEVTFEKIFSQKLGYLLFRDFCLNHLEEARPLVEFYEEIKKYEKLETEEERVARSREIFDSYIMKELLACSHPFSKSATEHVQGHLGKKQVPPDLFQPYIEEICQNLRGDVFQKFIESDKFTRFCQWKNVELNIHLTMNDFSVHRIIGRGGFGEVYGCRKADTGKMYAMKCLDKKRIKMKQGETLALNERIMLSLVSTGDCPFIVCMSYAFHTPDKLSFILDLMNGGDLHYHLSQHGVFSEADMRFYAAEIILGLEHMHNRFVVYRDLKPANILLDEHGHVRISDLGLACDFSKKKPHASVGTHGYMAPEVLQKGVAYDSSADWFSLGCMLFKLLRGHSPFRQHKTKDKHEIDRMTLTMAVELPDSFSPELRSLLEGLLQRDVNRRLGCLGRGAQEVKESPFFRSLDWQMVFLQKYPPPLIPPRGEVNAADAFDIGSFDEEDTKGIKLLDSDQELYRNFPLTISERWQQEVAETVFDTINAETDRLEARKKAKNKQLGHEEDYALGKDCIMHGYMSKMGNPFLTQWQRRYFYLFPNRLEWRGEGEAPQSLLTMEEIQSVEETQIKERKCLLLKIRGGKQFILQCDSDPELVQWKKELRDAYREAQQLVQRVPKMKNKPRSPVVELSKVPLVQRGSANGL

[10] = biological target: Beta-2 adrenergic receptor (Homo sapiens) (UniProt P07550); assay: beta2AR agonists driving receptor internalization, pilot screen, cell-based, FAP fluorogen, flow cytometry, validation set (AID 504459;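 active = percent response above 42, roughly 3 SD of non-fluorescent test compounds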;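 note: agonist-driven loss of surface beta2AR via internalization measured by FAP dye flow cytometry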); details: Am2.2-beta2AR cells, FAP surface receptor flow cytometry; at 10 µM; stronger effect = higher value
Sequence of Beta-2 adrenergic receptor (Homo sapiens) (P07550 whole entry, looked up, the tested form may be a part): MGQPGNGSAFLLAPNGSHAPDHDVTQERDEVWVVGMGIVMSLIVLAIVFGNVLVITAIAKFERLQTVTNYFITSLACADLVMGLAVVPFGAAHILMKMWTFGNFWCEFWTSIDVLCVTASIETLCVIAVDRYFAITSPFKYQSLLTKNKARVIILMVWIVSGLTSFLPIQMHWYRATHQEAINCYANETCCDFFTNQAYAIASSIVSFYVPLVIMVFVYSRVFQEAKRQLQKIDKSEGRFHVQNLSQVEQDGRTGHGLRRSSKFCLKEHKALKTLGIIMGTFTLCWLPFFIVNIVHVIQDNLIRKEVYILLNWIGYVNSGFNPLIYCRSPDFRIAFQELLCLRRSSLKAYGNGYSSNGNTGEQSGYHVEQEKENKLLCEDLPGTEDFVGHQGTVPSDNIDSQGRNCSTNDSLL

[11] = biological target: AP-2 complex subunit beta (Homo sapiens) (UniProt P63010); assay: inhibitors of arrestin peptide binding to AP2, pilot screen, biochemical, validation set, GST-AP2 beads, flow cytometry (AID 504541); details: FITC arrestin peptide, at 10 µM, stronger effect = higher value, AP2 beta2 appendage fragment, R879A mutant;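 note: AP2 carries R879A mutation and is captured from E. coli lysate; bead-bound FITC arrestin peptide fluorescence measuring arrestin peptide binding to AP2; 0% = DMSO wells and 100% = excess unlabeled arrestin peptide control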
Sequence of AP-2 complex subunit beta (Homo sapiens) (P63010 whole entry, looked up, the tested form may be a part, one chain of several): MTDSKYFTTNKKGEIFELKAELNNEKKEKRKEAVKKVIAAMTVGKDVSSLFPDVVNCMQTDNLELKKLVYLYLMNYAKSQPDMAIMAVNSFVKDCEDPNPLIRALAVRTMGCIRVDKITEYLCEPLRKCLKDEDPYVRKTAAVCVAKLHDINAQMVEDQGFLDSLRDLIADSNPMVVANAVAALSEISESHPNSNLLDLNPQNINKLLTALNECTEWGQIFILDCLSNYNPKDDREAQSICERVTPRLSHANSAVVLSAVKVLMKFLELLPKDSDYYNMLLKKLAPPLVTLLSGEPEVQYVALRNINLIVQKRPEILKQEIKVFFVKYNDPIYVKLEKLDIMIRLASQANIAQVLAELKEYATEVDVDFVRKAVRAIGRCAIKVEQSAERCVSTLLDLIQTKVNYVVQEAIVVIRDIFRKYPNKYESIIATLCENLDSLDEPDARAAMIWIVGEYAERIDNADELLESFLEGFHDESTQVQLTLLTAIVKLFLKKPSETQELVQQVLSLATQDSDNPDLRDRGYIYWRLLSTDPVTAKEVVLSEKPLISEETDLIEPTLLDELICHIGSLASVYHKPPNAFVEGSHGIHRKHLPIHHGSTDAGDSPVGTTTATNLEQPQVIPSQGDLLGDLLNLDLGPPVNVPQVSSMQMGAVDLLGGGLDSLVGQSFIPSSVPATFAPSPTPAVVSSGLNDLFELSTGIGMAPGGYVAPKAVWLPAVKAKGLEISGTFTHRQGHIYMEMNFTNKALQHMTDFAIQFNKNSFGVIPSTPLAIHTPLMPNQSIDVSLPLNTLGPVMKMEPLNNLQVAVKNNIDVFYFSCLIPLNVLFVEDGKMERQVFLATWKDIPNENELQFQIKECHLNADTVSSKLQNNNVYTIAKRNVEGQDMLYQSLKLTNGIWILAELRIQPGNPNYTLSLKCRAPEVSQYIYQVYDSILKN

[12] = yeast V-ATPase proton transport modulators, S. cerevisiae, pHLuorin, HTS validation (AID 504600; in the data active = response above about 15%;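 note: plate controls were DMSO for no effect and reference compound for full effect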); details: S. cerevisiae pHLuorin cytosolic pH, at 10 µM, stronger effect = higher value
[13] = tested on: anti-desmoglein-3 scFv antibody binding to human DSG3; assay: inhibitors of anti-DSG3 scFv binding to DSG3, pilot screen, biochemical, validation compound set, bead-based, flow cytometry (AID 588368;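 active = binding below the plate cutoff, the plate median minus 3 SD, with a reading above zero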;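 note: signal is the median channel fluorescence of bead-bound GFP antibody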); details: Protein G beads, DSG3-Fc, scFv-GFP binding, at 10 µM, stronger effect = lower value
[14] = inhibitors of fungal efflux pumps CDR1, CDR2, MDR1, pilot screen, validation compound set, multiplex, phenotypic (AID 588506;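 active = efflux inhibition above 0.42, the validation set average plus 4 SD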;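 note: Nile Red retained in cells so higher fluorescence means more efflux inhibition; 0 = negative control wells and 1 = enniatin B 25 µM full block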); details: S. cerevisiae pump-expressing triplex, Nile Red efflux flow cytometry; at 10 µM; stronger effect = higher value; the pumps come from Candida albicans
[15] = biological target: ATP-binding cassette sub-family B member 6 (Homo sapiens) (UniProt Q9NP58); assay: ABCB6 transporter inhibitors, pilot screen, K562-ABCB6 cells, flow cytometry, validation set (AID 588550;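 active = inhibition above the screen-wide mean plus 3 SD, about 51%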;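 note: 0% = DMSO wells and 100% = benzethonium chloride 70 µM positive control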); details: K562-ABCB6 porphyrin accumulation, 1 h, at 10 µM, stronger effect = higher value
Sequence of ATP-binding cassette sub-family B member 6 (Homo sapiens) (Q9NP58 whole entry, looked up): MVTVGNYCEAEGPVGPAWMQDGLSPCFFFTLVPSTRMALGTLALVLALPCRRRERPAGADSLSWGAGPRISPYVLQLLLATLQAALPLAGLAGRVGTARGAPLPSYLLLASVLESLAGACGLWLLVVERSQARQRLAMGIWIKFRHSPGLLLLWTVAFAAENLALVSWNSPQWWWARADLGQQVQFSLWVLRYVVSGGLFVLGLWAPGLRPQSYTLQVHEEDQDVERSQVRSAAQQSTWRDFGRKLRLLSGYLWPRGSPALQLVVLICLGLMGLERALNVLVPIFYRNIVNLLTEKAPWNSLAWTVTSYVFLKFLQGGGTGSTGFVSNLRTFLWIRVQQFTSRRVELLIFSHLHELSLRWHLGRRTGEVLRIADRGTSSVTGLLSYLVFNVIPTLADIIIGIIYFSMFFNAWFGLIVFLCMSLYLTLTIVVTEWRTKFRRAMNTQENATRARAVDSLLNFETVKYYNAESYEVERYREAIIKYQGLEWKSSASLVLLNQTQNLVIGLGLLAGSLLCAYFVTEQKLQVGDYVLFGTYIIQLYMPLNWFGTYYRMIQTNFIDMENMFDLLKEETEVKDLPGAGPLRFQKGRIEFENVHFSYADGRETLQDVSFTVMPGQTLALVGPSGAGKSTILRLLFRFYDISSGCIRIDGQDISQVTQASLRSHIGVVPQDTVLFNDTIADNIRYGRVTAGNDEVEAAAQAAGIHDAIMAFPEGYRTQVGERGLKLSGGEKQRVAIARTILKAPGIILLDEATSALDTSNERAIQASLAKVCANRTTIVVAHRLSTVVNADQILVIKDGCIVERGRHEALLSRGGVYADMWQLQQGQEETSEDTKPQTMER

[16] = promoters of myeloid differentiation in arrested cells, primary screen, cell-based, GFP/MAC1 double positive, flow cytometry, validation set (AID 588685;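 active = differentiation response of at least 50%, scaled between solvent and reference control, from cells with both markers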;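 note: compound exposure lasts four days before antibody staining and flow analysis; 0% = DMSO wells and 100% = 5 µM fulvestrant positive control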); details: ER-HoxA9 marrow cells, stronger effect = higher value, normalized: vehicle 0, fulvestrant 100

Row | Structure (SMILES) | percent of DMSO control GFP [1] | GFP response vs DMSO [2] | percent response of DMSO control [3] | GFP response vs DMSO [4] | GFP response, % of DMSO [5] | double positive events [6] | vesicle binding response [6] | inhibition [7] | superoxide response (% of plate) [8] | aptamer binding inhibition [9] | response [10] | inhibition [11] | response [12] | binding (% of control) [13] | efflux inhibition (fraction of control) [14] | inhibition [15] | differentiation response [16]
1 | COC(=O)C1=CN(Cc2cccs2)C=C(C(=O)OC)C1c1cccc(Cl)c1 | 103% (inactive) | 107% (inactive) | 98.2% (inactive) | 92.3% (inactive) | 97.2% (inactive) | 61.5% | 186% (inactive) | 14% (inactive) | 103% (inactive) | 5% (inactive) | 9.92% (inactive) | 2.7% (inactive) | -0.61% (inactive) | 99.5% (inactive) | 0.26 (inactive) | 6% (inactive) | 6.49% (inactive)
2 | CCOC(=O)Cn1c(C)cc(=O)c2ccccc21 | 97.6% (inactive) | 114% (inactive) | 91% (inactive) | 117% (inactive) | 103% (inactive) | 59.9% | 226% (inactive) | 10.5% (inactive) | 103% (inactive) | 0% (inactive) | 8.73% (inactive) | 56.3% (active) | -4.51% (inactive) | 92.6% (inactive) | 0.3 (inactive) | 0% (inactive) | 114% (active)
3 | Cc1ccc(C2CC(c3cccs3)=NN2C(=O)c2ccco2)o1 (centres undefined) | 92.6% (inactive) | 87.6% (inactive) | 89.3% (inactive) | 82.8% (inactive) | 87% (inactive) | 62.2% | 135% (inactive) | 2.93% (inactive) | 106% (inactive) | -1% (inactive) | -25.7% (inactive) | -17.3% (inactive) | -7.57% (inactive) | 107% (inactive) | 0.275 (inactive) | -1% (inactive) | 1.28% (inactive)
4 | Cc1cccc(C(=O)c2cccc(C)c2)c1 | 105% (inactive) | 103% (inactive) | 109% (inactive) | 105% (inactive) | 105% (inactive) | 56% | 45.4% (inactive) | 12% (inactive) | 104% (inactive) | 0% (inactive) | -8.97% (inactive) | -6.55% (inactive) | 1.1% (inactive) | 98.7% (inactive) | -0.17 (inactive) | 1% (inactive) | -7.57% (inactive)
5 | O=C(/C=C/Sc1ccccc1)c1ccccc1 | 106% (inactive) | 101% (inactive) | 100% (inactive) | 112% (inactive) | 94.6% (inactive) | 63.9% | 263% (inactive) | -15% (inactive) | 109% (inactive) | -1% (inactive) | 28.9% (inactive) | 14.1% (inactive) | -5.17% (inactive) | 103% (inactive) | -0.01 (inactive) | -13% (inactive) | 37.4% (inactive)
6 | COc1ccc(C2=C(CN(C)C)C(c3ccccc3)c3ccccc3O2)cc1 (centres undefined) | 102% (inactive) | 105% (inactive) | 96.6% (inactive) | 92% (inactive) | 99.7% (inactive) | 61.4% | 6270% (inactive) | 3.7% (inactive) | 102% (inactive) | -2% (inactive) | 10.4% (inactive) | 12.1% (inactive) | -5.6% (inactive) | 104% (inactive) | -0.14 (inactive) | 7% (inactive) | 0.24% (inactive)
7 | CCOC(=O)N1CCN(Cc2nc(Cc3cccc(F)c3)no2)CC1 | 102% (inactive) | 105% (inactive) | 100% (inactive) | 99.9% (inactive) | 101% (inactive) | 64.5% | 171% (inactive) | -3.57% (inactive) | 103% (inactive) | 5% (inactive) | 0.58% (inactive) | -8.69% (inactive) | 2.06% (inactive) | 94.8% (inactive) | 0.02 (inactive) | 13% (inactive) | 4.15% (inactive)
